# Assay results as given in PubChem BioAssay AID720542 (National Center for Advancing Translational Sciences (NCATS), 2013).
# Out of some 360,000 compounds screened, about 740 (0.21%) were called active. Inconclusive results (about 2%) are left out. The call rests on the fitted dose curve; in most records, active means well fitted inhibition curve with a large enough effect; inconclusive means small, poorly fitted or top-dose-only effect; inactive means no such curve, though single readings can be large or run the other way. What follows is part of a selection rich in actives, with near analogues and random picks from the rest.
# Tested on: Plasmodium falciparum AMA1 (3D7) - RON2 peptide interaction
# Test: qHTS for Inhibitors of AMA1-RON; Towards Development of Antimalarial Drug Lead: Primary Screen; further: nearly all actives have a fitted effect of over 45% in size;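 on activity change, negative = inhibition: 0% = vehicle wells and -100% = peptide control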
# Conditions: AlphaScreen AMA1-biotinylated RON2 peptide binding; series mostly up to 58.2 µM; activity change, negative = inhibition: at the top concentration
# Source text: Plasmodium, the causative agent of malaria, is one of the world's deadliest parasitic diseases. Currently there is no vaccine available and there is widespread resistance to common anti-malarial drugs. This warrants novel, alternative approaches for developing improved therapy. During infection, one such essential interaction is between two parasite proteins, the apical membrane antigen1 (AMA1) that is translocated onto the merozoite surface and the rhoptry neck protein 2 (RON2), which is transferred to the red blood cells (RBC) membrane during invasion (Besteiro et.al., 2009). Recently, the Miller lab has shown that the interaction between AMA1 and RON2 is essential for junction formation of the parasite with the host cell (Srinivasan et.al., 2011). The binding of the RON2 peptide to the hydrophobic pocket in AMA triggers the formation of the moving junction which provides a firm anchor for the parasite to pull itself into the RBC using its actin-myosin motor; an irreversible step that commits the parasite for invasion. Only one AMA1 and RON2 genes exists in Plasmodium and there are no alternate pathways. Moreover, the region corresponding to RON2 peptide is conserved in all P. falciparum isolates for which sequences are available. The key residues in the AMA1 hydrophobic pocket that binds RON2 are also conserved and indicate a functional constraint governing this essential step in invasion since a short RON2 peptide (RON2L) corresponding to the binding region on AMA1 is sufficient to compete with the native RON2 protein and inhibits invasion (Tonkin et.al, 2011). Therefore, developing small molecule inhibitors of this interaction offers a promising target opening a new arena for anti-malarial therapeutics drug design.
# In collaboration with the Miller lab, a quantitative High Throughput Screen using the AlphScreen technology was developed using a recombinant his-tagged AMA1 and a biotinylated RON2 peptide. This fluorescent screen was assayed against the NIH Molecular Libraries Small Molecule Repository (MLSMR). Inhibition of this protein-protein interaction is the desired outcome of this assay. However, due the limitations of this AlphaScreen assay, a large number of artifacts were observed. An AlphaScreen counterscreen was run to identify the true inhibitors, triage compound activity, and weed out false positives.
# NIH Chemical Genomics Center [NCGC]
# NIH Molecular Libraries Probe Centers Network [MLPCN]
# Assay Submitter (PI): Louis Miller, National Institute of Allergy and Infectious Disease (NIAID)
# Two microliters of his-tagged AMA1 3D7 allele protein (final concentration 25 nM) was dispensed into a 1,536-well assay plate. Small molecules and positive control peptides were pin-transferred (23 nL or 46 nL) via Kalypsys pin-tool equipped with a 1,536-pin array, resulting in final compound and peptide concentration ranges of 91.5 nM - 57.2 µM, and 15.6 nM - 2.00 µM, respectively. Unlabeled RON2 peptide or R1 peptide ([…]) that specifically binds the 3D7 AMA1 was used as a positive control that inhibited the binding of RON2L to AMA1. After 15 minutes incubation, 1 uL of biotinylated RON2 peptide (final concentration 25 nM) or buffer were dispensed and the assay plate was incubated for an additional 30 minutes at room temperature and protected from light. This was followed by an addition of 1 uL mixture of donor and acceptor beads (10 ug/mL final concentrations for each). The plates were incubated for 30 min at room temperature and read using the EnVision(R) plate reader (PerkinElmer). Maximum inhibition response was normalized to the positive control signal while no inhibition response was normalized to the DMSO treated wells.
# Potency means the concentration at half of the fitted maximal effect.
SMILES,"activity change, negative = inhibition",Potency
CSCc1cc(N2CCOCC2)nc(SCc2ccc(Cl)cc2Cl)n1,-1.83% (inactive),
CCOC(=O)C1=C(CC)Nc2ccccc2N=C1NC(=O)c1cccc(S(=O)(=O)N2CCCC2)c1,-14.1% (inactive),
Cc1ccc(CN2CCN(/N=C/c3ccco3)CC2)c(C)c1,-3.91% (inactive),
Nc1ccc2c(c1)C(=Cc1cccnc1)c1ccccc1-2,,20 µM (active)
COc1ccc(N2C(=O)/C(=C/c3ccco3)C(=O)NC2=S)cc1,,15.8 µM (active)
Cc1nc([N+](=O)[O-])nn1C12CC3CC(CC(Br)(C3)C1)C2,-0.205% (inactive),
Cc1ccc(C(=O)NCCc2nnc(SCC(=O)Nc3cccc(C(=O)O)c3)n2C)cc1,5.86% (inactive),
Cc1noc(C)c1S(=O)(=O)N(C)Cc1ccccc1,3.84% (inactive),
OCC#CC[N+]1(CC#Cc2ccccc2)CCCC1,3.31% (inactive),
COc1cccc(N(C(=O)c2snc(C(N)=O)c2N)C(C(=O)NCC2CCCO2)c2c[nH]c3ccccc23)c1 (configuration not stated),-5.17% (inactive),
CCOC(=O)C1(Cc2ccccc2C)CCCN(S(C)(=O)=O)C1 (configuration not stated),8.1% (inactive),
CCc1ccc(S(=O)(=O)Nc2cc3c(cc2N2CCCCC2)n(C)c(=O)c(=O)n3C)cc1,-3.11% (inactive),
Cc1ccc(N)cc1-n1c(C)ccc1C,-2.66% (inactive),
CCCCc1nc2c(=O)[nH]c3ccccc3c2o1,4.28% (inactive),
Cc1c(C)c2c(OCC(=O)N[C@@H](C(=O)O)c3ccccc3)cc3c(c2oc1=O)CCC(C)(C)O3,-12.5% (inactive),
O=C(Nn1cnnc1)c1cc(Cl)ccc1Cl,3.21% (inactive),
CC(=O)Nc1ccc(S(=O)(=O)Nc2nc3n(n2)C(c2ccccc2)CC(=O)N3)cc1 (configuration not stated),-0.175% (inactive),
Cc1ccc(-n2ncc(C(=O)NC3CC3)c2C2CCN(C(=O)OC(C)(C)C)CC2)c(C)c1,21.7% (inactive),
CCOC(=O)c1c(-n2cnnn2)sc(C)c1C,-5.49% (inactive),
COc1ccc(N2CCN(C(=S)Nc3ccc(S(N)(=O)=O)cc3)CC2)cc1,-9.14% (inactive),
Cc1cccc(C)c1NC(=O)CN1C(=O)C(C)Oc2ccccc21 (configuration not stated),-12.1% (inactive),
COC(=O)c1ccc(NC(=O)CSc2nnc(C3CC3)n2C)cc1,-1.1% (inactive),
CN(C)/C=C(/C(=O)c1ccc(Cl)c(Cl)c1)c1nnnn1-c1ccccc1,25.1% (inactive),
NC(=O)CC(NC(=O)Cc1ccc(Br)cc1)c1ccc(NC2CC3CCC2C3)c([N+](=O)[O-])c1 (configuration not stated),-18% (inactive),
Cc1csc(=O)n1CCC(=O)OCC(=O)Nc1ccc(N2CCOCC2)cc1,14.1% (inactive),
CCCCN=C1N/C(=C\c2ccco2)C(=O)N1c1ccccc1,-7.64% (inactive),
CC1CCC(NC(=O)CN(C)S(=O)(=O)c2ccc3c(c2)c(=O)n(C)c(=O)n3C)CC1 (configuration not stated),-5.96% (inactive),
